m5-HT2A agonist – mouse Htr2a agonists via beta-arrestin recruitment, primary screen, cell-based, luminescence | 5-hydroxytryptamine receptor 2A (Mus musculus), P35363 | CHO-K1 mHTR2A beta-arrestin complementation; percent of 30 µM serotonin response | activation, % at 7.6 µM | actives 0.66% (n = 360,000) | AID 624169, 2012;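 active = activation above a run cutoff, the mean activation of all tested compounds plus 3 SD, cut at about 14% in these data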;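 note: 0% = plate median of compound wells and 100% = 30 µM serotonin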
Target sequence (P35363 whole entry, looked up): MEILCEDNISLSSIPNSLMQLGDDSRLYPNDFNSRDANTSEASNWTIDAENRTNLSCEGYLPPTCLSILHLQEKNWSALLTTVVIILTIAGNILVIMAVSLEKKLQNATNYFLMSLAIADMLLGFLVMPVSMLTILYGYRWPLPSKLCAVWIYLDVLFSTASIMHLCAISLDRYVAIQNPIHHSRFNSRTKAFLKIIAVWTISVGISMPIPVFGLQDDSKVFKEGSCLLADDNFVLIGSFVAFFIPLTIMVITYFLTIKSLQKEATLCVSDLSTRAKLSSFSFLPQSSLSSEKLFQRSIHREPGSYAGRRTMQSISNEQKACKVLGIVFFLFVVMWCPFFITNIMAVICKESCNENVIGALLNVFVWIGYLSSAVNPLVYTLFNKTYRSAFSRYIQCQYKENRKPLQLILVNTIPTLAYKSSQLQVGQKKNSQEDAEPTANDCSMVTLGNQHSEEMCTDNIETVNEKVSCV
Rtt109 Vps75 – inhibitors of C. albicans Rtt109/Vps75 HAT, primary screen, biochemical, ThioGlo CoA-SH fluorescence, plate reader. Histone acetyltransferase RTT109 (Candida albicans (strain SC5314 / ATCC MYA-2876)), …. purified Rtt109/Vps75, 4 h. inhibition, % at 34.9 µM. actives 0.16% (n = 330,000). AID 540336, 2011;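 active = inhibition of at least 50% in every replicate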
TLR4-MyD88 BLA – inhibitors of TLR4-MyD88 association in cells, primary screen, cell-based, HeLa CL3-4, BLA complementation, FRET ratio | Toll-like receptor 4 (Homo sapiens) + Myeloid differentiation primary response protein … | HeLa CL3-4 TLR4/MyD88 BLA complementation | inhibition, % at 8.4 µM | actives 0.18% (n = 200,000) | AID 861, 2007; in the data active = inhibition above about 25%;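 note: 0% = vehicle and 100% = reference inhibitor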
LANA-H2A inh – blockers of LANA interaction with H2A/H2B – biochemical, FP readout, HTS, primary screen | Protein LANA1 (Human herpesvirus 8 type P (isolate GK18)), Q9QR71 | cell-free LANA-H2A/H2B peptide, fluorescence polarization | inhibition, % (no concentration beside the values) | actives 0.6% (n = 320,000); in the data active = inhibition mostly above about 10%, no sharp cut-off; inactive = mostly below about 6.7%
NOD2-RIPK2 inh – NOD2-RIPK2 binding disruptors in cells, primary screen, fluorescence, CHO cells, BLA complementation; Receptor-interacting serine/threonine-protein kinase 2 (Homo sapiens), O43353; CCF4 ratio; inhibition, % at 4.98 µM; actives 0.38% (n = 360,000); in the data active = inhibition above about 21%;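 note: 0% = vehicle only and 100% = reference blocker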
TLR9-MyD88 inh – inhibitors of TLR9-MyD88 association in cells, primary screen, cell-based, CHO, BLA complementation, fluorescence; inhibition, % at 4.98 µM; Toll-like receptor 9 (Homo sapiens) + Myeloid differentiation primary response protein …; actives 0.21% (n = 340,000); CCF4 FRET ratio;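 active = inhibition above the mean over all tested compounds plus 3 SD, cut at about 21% in these data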;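 note: 0% = DMSO only wells and 100% = clavulanate BLA inhibitor control wells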
OPRM1 ag – OPRM1 agonists via beta-arrestin recruitment, confirmation, counter-screen for mouse HTR2A agonist project, cell-based, luminescence, single concentration; shares compounds with m5-HT2A agonist; U2OS OPRM1 beta-arrestin PathHunter; DMSO 0%, DAMGO 9.3 µM 100%; activation, % at 9.3 µM; actives 5.3% (n = 2,300); AID 624380, 2012;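 active = mean activation above the mean of DMSO-only wells plus 3 SD, cut at about 0.5% in these data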
m5-HT2A ag conf – mouse HTR2A agonists, beta-arrestin recruitment, confirmation, cell-based, luminescence, CHO-K1 PathHunter, triplicate; shares compounds with m5-HT2A agonist; DMSO 0%, 30 µM serotonin 100%; actives 19% (n = 2,300); activation, % at 7.6 µM;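 active = mean activation across triplicates above the hit threshold derived in the original primary screen, cut at about 15% in these data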
* marks the source's active call; other numbers are inactive results; nt = not tested or not shown. A selection: hits, their analogues and other compounds. The true share with any hit is near 1.8%.

SMILES | m5-HT2A agonist | Rtt109 Vps75 | TLR4-MyD88 BLA | LANA-H2A inh | NOD2-RIPK2 inh | TLR9-MyD88 inh | OPRM1 ag | m5-HT2A ag conf
COc1cc(OC)c(C#N)c(S(=O)(=O)Cc2ccccc2)c1 | 3 | -4 | -7 | 2 | -2 | 8 | nt | nt
CCOc1ccc(S(=O)(=O)N2CCCC(C(=O)NCCN3CCOCC3)C2)cc1Cl (stereo unspecified) | -11 | 11 | nt | -2 | -9 | -10 | nt | nt
Cc1cc2c3c(c1C)C1(C(=O)N3C(C)(C)CC2C)C(C#N)=C(N)Oc2cc(O)ccc21 (stereo unspecified) | 25* | 4 | 7 | -5 | -16 | 9 | -1 | 3
Cn1c(N)c(C(=O)Nc2c(Cl)cccc2Cl)sc1=S | 20* | 4 | nt | -3 | 0 | -1 | 0 | 1
O=C(c1cc2ccccc2o1)N1CCN(Cc2ccc3c(c2)OCO3)CC1 | -7 | 11 | nt | 3 | -1 | 9 | nt | nt
CC(=O)N1N=C(c2c(-c3ccccc3)c3cc(Br)ccc3[nH]c2=O)CC1c1ccco1 (stereo unspecified) | 24* | 4 | nt | 2 | 8 | -8 | 0 | 30*
CC(C)CCNC(=O)CCCCn1c(=O)[nH]c2ccsc2c1=O | 2 | 2 | -3 | 6 | 0 | 0 | nt | nt
COC(=O)c1ccc2c(c1)C(=O)/C(=C/c1ccc(C)cc1)O2 | 1 | 1 | 5 | 1 | -1 | -7 | nt | nt
CCCCCCCC/C=C\CCCCCCCC(=O)NCCO | 5 | 11 | nt | 6 | -12 | 5 | nt | nt
O=C(c1ccco1)N1CCN(Cc2ccc(F)cc2)CC1 | 20* | 8 | nt | -2 | 4 | -6 | 0 | 74*
CCOc1ccc(CCNC(=O)/C=C/c2ccco2)cc1OCC | 19* | 5 | nt | 1 | -6 | -12 | 0 | -4
O=C(Nc1nc2c(s1)COc1ccccc1-2)c1cccs1 | -5 | -7 | 14 | -6 | 13 | 5 | nt | nt
CC(=O)c1ccc(N2CCN(S(=O)(=O)c3cn(C)c(C)n3)CC2)cc1 | 9 | 12 | nt | 0 | 5 | -9 | nt | nt
Cc1cc(C)n(-c2ccc(NC(=O)C3CCCCN3C(=O)c3ccoc3C)cc2)n1 (stereo unspecified) | 4 | 0 | nt | -3 | 2 | -4 | nt | nt
COc1ccc(CN2C(=O)C(CC(=O)NC3CCCC3)CC(C(=O)N(C)C)=C2C)cc1 (stereo unspecified) | 30* | nt | nt | nt | 2 | -6 | -1 | -2
Cc1ccc(C)c(-n2c(CNc3ccc(F)cc3)nnc2SCC(N)=O)c1 | 18* | nt | 4 | -9 | -4 | 6 | -1 | -4
CCOc1ccc(CCN2C(=O)C(=O)N([C@@H](CC(C)C)CN3CCC[C@H]3CN3C(=O)C(=O)NC[C@@H]3Cc3ccccc3)C[C@@H]2Cc2ccccc2)cc1 | 3 | nt | nt | nt | 4 | nt | nt | nt
Cc1cc(=O)oc2cc(OC(=O)c3ccccc3)ccc12 | -3 | -3 | -18 | -2 | -5 | 1 | nt | nt
COc1ccc(-c2nc3n(c2C)CCC3)cc1 | 23* | 9 | nt | 1 | -9 | -1 | 0 | 15*
COc1ccccc1CNCC(O)(c1ccc(F)cc1)c1ccc(F)cc1 | -10 | -3 | nt | 3 | -17 | -14 | nt | nt
CN(CCO)c1ccc2c(c1)OC[C@@H](Cc1ccccc1)NS2(=O)=O | 2 | nt | nt | nt | -4 | nt | nt | nt
O=C(CSc1nc2c(cnn2-c2ccc(F)cc2)c(=O)[nH]1)N1CCCCC1 | 15* | 2 | 14 | -3 | -19 | 8 | -1 | -3
O=C(CS(=O)(=O)c1ccccc1)N1CCCCCC1 | 21* | -1 | -12 | -3 | -7 | -12 | 0 | -1
CCc1nc2c(OCC(=O)C(C)(C)C)cccn2c1N(C)C(=O)CC(C)C | 16* | nt | nt | nt | -12 | nt | -1 | -3
O=c1[nH]c(C2CCN(S(=O)(=O)c3ccccc3F)CC2)nc2c1nnn2Cc1ccc2c(c1)OCCO2 | -3 | 7 | nt | -3 | -5 | -2 | nt | nt
SMILES | m5-HT2A agonist | Rtt109 Vps75 | TLR4-MyD88 BLA | LANA-H2A inh | NOD2-RIPK2 inh | TLR9-MyD88 inh | OPRM1 ag | m5-HT2A ag conf
c1ccc2c(c1)ccc1nnc(-c3ccc4c(c3)OCO4)n12 | 18* | 6 | -7 | -1 | -14 | -7 | 0 | 0
COC(=O)c1ccccc1C(=O)c1c(C)cc(C)cc1C | -1 | nt | nt | nt | 3 | nt | nt | nt
O=c1cccccc1NCc1ccccc1 | 7 | 3 | -4 | 4 | -6 | -3 | nt | nt
CC(C)(C)N=C1SCC(C)(/C=N/O)S1 (stereo unspecified) | 17* | -6 | -1 | -1 | -1 | -10 | -1 | -2
O=C(CNC(=O)C1CC1)Nc1ccc(F)c(F)c1F | -1 | 4 | nt | -2 | -4 | -1 | nt | nt
Cc1ccccc1-n1ncc(C(C)NS(=O)(=O)c2sccc2C)c1C (stereo unspecified) | 15* | 4 | nt | -5 | -3 | -9 | -1 | -3
CN(Cc1ccccc1)C(=O)COC(=O)c1cc(NS(=O)(=O)c2cccs2)ccc1O | 21* | 1 | 16 | 4 | -4 | 2 | 0 | 5
CCc1nn2c(=O)cc(COC(=O)c3cc(Cl)c(OC)c(OC)c3)nc2s1 | 17* | 8 | nt | 1 | -15 | 0 | 0 | -3
CCN1CCN(CC(O)COc2ccc(C(C)=O)cc2)CC1 (stereo unspecified) | -3 | -6 | 1 | -2 | -5 | 6 | nt | nt
CCN(CC(=O)Nc1cc(Cl)cc(Cl)c1)CC(=O)NC1CCS(=O)(=O)C1 (stereo unspecified) | -2 | -5 | nt | -1 | -2 | 2 | nt | nt

High-throughput results as filed in PubChem BioAssay.
